Many of the other results were omitted from the sample, so hits are more common in it than they were.
FBPA Giardia inh = blocks Giardia fructose-bisphosphate aldolase activity | AID 2451 | 0.71% of 290,000 active | Potency, µM (series often up to 59.6 µM), for the others: at the top dose activity, negative = inhibition, hits mostly inhibitors | A8B2U2 | purified Giardia FBPA; note: potency is the fitted concentration of half-maximal effect; % is set by controls: 0 for no effect and ±100 for the full control effect; nearly all actives have a fitted effect of over 55% in size
Target sequence (A8B2U2 whole entry, looked up): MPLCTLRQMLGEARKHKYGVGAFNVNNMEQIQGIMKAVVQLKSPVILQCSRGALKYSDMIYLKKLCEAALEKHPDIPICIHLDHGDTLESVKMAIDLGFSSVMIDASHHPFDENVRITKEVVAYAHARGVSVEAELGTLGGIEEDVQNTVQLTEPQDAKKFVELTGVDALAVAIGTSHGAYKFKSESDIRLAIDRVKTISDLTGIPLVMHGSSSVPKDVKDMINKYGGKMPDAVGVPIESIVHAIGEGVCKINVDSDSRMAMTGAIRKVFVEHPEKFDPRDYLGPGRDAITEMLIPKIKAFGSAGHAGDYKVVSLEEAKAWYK
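Giardia FBPA (40 nM reagent) was preincubated 10 min at RT with compound (up to 57.5 uM final), then substrate plus GAPDH/TPI/NAD/arsenate coupling system with diaphorase/resazurin was added; resorufin fluorescence (525/598 nm) was read after 20 min.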
Tb PYK inh = inhibitors of Trypanosoma brucei pyruvate kinase. 0.12% of 410,000 active. TbPYK enzyme, Kinase-Glo Plus ATP luminescence, 45 min. Potency, µM (top dose mostly 76.8 µM), without a hit: top-dose activity, negative = inhibition, actives largely listed as inhibitors; note: potency is the fitted concentration of half-maximal effect; % is set by controls: 0 for no effect and ±100 for the full control effect; nearly all actives have a fitted effect of over 50% in size
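Enzyme and substrate buffer are dispensed first and compound is pin-transferred. ADP at 130 uM final then starts the reaction, which runs 45 min at room temperature. Detection reagent is added for 10 min before luminescence is imaged.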
Shiga inhibitor = Shiga toxin inhibition; Vero cells, Shiga toxin protein synthesis inhibition reporter; inhibition, % at 38.7 µM; 9.2% of 290,000 active; AID 2315; in the data active = inhibition mostly above about 28%, no sharp cut-off; inactive = mostly below about 43%; note: 0% is about no effect
Sm TGR inh = inhibitors of Schistosoma mansoni thioredoxin glutathione reductase; Q962Y6; purified TGR, DTNB reduction, TNB absorbance 405 nm; Potency, µM (titrated, usually from 114 µM), without a hit: at the top dose activity change, negative = inhibition, actives largely listed as inhibitors; 3% of 360,000 active; note: potency is the fitted concentration of half-maximal effect; % is set by controls: 0 for no effect and ±100 for the full control effect; nearly all actives have a fitted effect of over 60% in size
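TGR 20 nM + NADPH 100 uM (dispensed conc.), cpd preinc 15 min RT; start with NADPH (500 uM addition) then DTNB (15 mM addition). Kinetic TNB absorbance, 405 nm filter. Four-parameter Hill fit across titration.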
Cycloheximide cs = counter-screen hit for Shiga toxin inhibitors, cycloheximide. cell reporter, cycloheximide protein synthesis inhibition counterscreen. max response, %. 12% of 300,000 active. AID 2314; in the data active = max response mostly above about 13%, no sharp cut-off; inactive = mostly below about 14%; note: read at 38.3 µM for the half of the compounds with a filed dose; 0% is about no effect
LmPK inhibitor = blocks Leishmania mexicana pyruvate kinase activity; Q27686; purified LmPK, Kinase-Glo ATP luminescence, 1 h; Potency, µM (series often up to 57.5 µM), inactives show at the top dose activity change, negative = inhibition, usual class: inhibitors; 0.37% of 290,000 active; AID 1721; note: potency is the fitted concentration of half-maximal effect; % is set by controls: 0 for no effect and ±100 for the full control effect
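Kinase-Glo luminescence read after 1 h RT reaction of 0.1 nM LmPK with 0.5 mM PEP and 0.1 mM ADP. Activity scaled between uninhibited and enzyme-free controls.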
The depositor's hits bear a star; ? = inconclusive; . = no result given; + = active, no number; [ ] = dose if it differs, or a comment. Unless noted, calls come from the whole dose curve; as a rule, active = well fitted curve in the direction sought with a large enough effect; inconclusive = small, poorly fitted or top-dose-only effect, or another doubt; inactive = no such curve, though single readings can be large; an effect the other way counts as inactive or inconclusive.

SMILES	FBPA Giardia inh	Tb PYK inh	Shiga inhibitor	Sm TGR inh	Cycloheximide cs	LmPK inhibitor
CCOC(=O)c1cc(NC(=O)N2CCCc3ccccc32)c(C)nc1C	-8.3%	-2.8%	43.2	-0.8%	20.4*	0.7%
CN(C(=O)CCc1nc(-c2ccccc2F)no1)c1ccc(Cl)cc1	.	0.9%	.	-4.5%	.	.
Cc1ncsc1CCC(=O)N1CCCC(C(=O)c2cccc(Cl)c2)C1 (configuration not stated)	7.8%	3.0%	7.4	-2.3%	-1.7	2.2%
O=C(Nc1ccc2c(c1)OCO2)c1cccc(F)c1	2.8%	-3.7%	75.1*	-21.2%	34.3*	?
O=S(=O)(c1ccc(F)cc1)N1CCN(c2nc(-c3cccc(Br)c3)nc3ccccc23)CC1	.	.	24.2	.	4.3	.
O=C1NC(=S)N(C2CC2)C(=O)/C1=C/c1ccc2c(c1)CCN2CCCCl	?	?	-14.8	?	8.2	-24.0%
Cc1ccsc1C(=O)NNC(=O)C1C2C=CC(C2)C1C(=O)O (configuration not stated)	-15.0%	-8.4%	96.5*	-7.1%	120.7*	-2.2%
Cc1cc2occ(CC(=O)NC3=NCCS3)c2cc1C(C)C	3.0%	-5.4%	-4.0	-5.9%	-9.9	5.2%
O=C(Nc1ccc(NC(=O)C2CC2)nc1)c1ccccn1	-23.9%	-26.9%	61.9*	1.0%	18.0*	14.1µM*
O=C(CSc1cn(CC(=O)N2CCOCC2)c2ccccc12)N1CCOCC1	5.6%	-1.0%	-7.3	-4.8%	2.4	6.6%
O=C(Nc1ccccc1C(=O)O)c1ccc(Br)o1	-7.8%	12.5%	38.5*	0.0%	21.3*	-17.5%
N#Cc1ccccc1OCC(=O)NC(=O)NCc1ccco1	0.1%	2.2%	57.2*	0.0%	25.8*	-0.9%
CCCCn1c(=N)n(CC(=O)c2ccc(OC)cc2)c2ccccc21	-3.9%	.	-9.4	4.1%	-1.5	-8.9%
CCN1CCN(C(c2ccc(Cl)cc2)c2c(O)cc(C)n(CCOC)c2=O)CC1 (configuration not stated)	.	2.1%	.	4.47µM*	.	.
Cc1ccc(O)c(C(CC(=O)NCC2(c3ccccc3)CCCC2)c2ccccc2)c1 (configuration not stated)	.	3.1%	.	-3.3%	.	.
O=C1NC(c2cccc(OCc3ccccc3)c2)Nc2ccccc21 (configuration not stated)	.	3.4%	.	.	.	.
O=C(Nc1ccccc1)C1=C[C@H](C2CCCCC2)C[C@H](OCCCCO)O1	.	-0.1%	.	.	.	.
CCS(=O)(=O)N1Cc2ccccc2CC1C(=O)Nc1cccc(OC)c1 (configuration not stated)	22.5%	-2.9%	123.8*	-14.4%	23.9*	-1.1%
Cc1ccccc1C(=O)Nc1nnc(-c2ccco2)o1	11.6%	1.1%	56.7*	-2.6%	33.1*	-26.6%
CCc1ccc(C(=O)c2cn(CC(=O)Nc3cc(F)ccc3F)c3nc(C)ccc3c2=O)cc1	.	-14.7%	.	-2.2%	.	.
COC(=O)c1ccccc1NC(=O)c1cc(C)nc2c1c(C)nn2-c1ccc(C)cc1	.	3.6%	.	4.2%	.	.
CN(Cc1ccccc1)c1nnc(NC(=O)Nc2cccc(Br)c2)s1	.	-1.2%	.	-9.0%	.	.
O=C(Nc1ccccc1Cl)c1ccc(C(=O)Nc2ccccc2Cl)cc1	.	1.4%	.	.	.	.
CC1(C(=O)NCc2cccs2)Cc2c(-c3ccccc3)ccnc2O1 (configuration not stated)	.	-1.6%	.	.	.	.
O=C(Nc1ccccc1)c1ccc(C(=O)Nc2ccccc2)nc1	-1.9%	-20.5%	49.0*	.	15.8	-10.7%
SMILES	FBPA Giardia inh	Tb PYK inh	Shiga inhibitor	Sm TGR inh	Cycloheximide cs	LmPK inhibitor
CC1CCN(S(=O)(=O)c2ccc3c(c2)N(CC(=O)N(C)Cc2ccccc2)C(=O)CO3)CC1	.	2.9%	.	-0.1%	.	.
CCCC1=C(C(=O)OCC)C(c2sccc2C)n2ncnc2N1 (configuration not stated)	-6.5%	2.3%	-4.2	3.9%	-0.9	3.9%
COc1ccccc1N=Nc1[nH]c2ccc(C)cc2c1O	0.1%	?	32.0*	-21.5%	21.6*	0.4%
O=C(NC(=S)N1CCN(Cc2ccc3c(c2)OCO3)CC1)c1cccc(Br)c1	18.6%	-4.6%	-7.8	-15.2%	-1.4	4.8%
O=C(NNC(=O)c1cccnc1)c1ccncc1	-0.7%	4.4%	-11.1	2.5%	-1.0	-3.7%
C=CCn1c(Sc2ncc([N+](=O)[O-])s2)n[nH]c1=O	?	-9.0%	32.0	0.224µM*	21.1*	5.9%
CN(Cc1cccnc1)Cc1cn(C)nc1-c1ccc(Oc2ccccc2)cc1	0.8%	4.5%	-5.8	-10.1%	-3.5	3.6%
Cc1ccc(C)c(OCCC(=O)NNC(=O)c2cc(C)oc2C)c1	.	2.4%	.	-7.8%	.	.
N/C(=N\OC(=O)COc1ccccc1)c1ccccn1	0.6%	-2.3%	65.7*	-0.2%	33.9*	-14.2%
COc1ccccc1N=c1oc2c(OC)cccc2cc1C(=O)NCc1ccco1	1.8%	3.3%	114.6*	-1.7%	48.5*	3.5%
Cc1nnc(SCCOc2ccccc2)s1	1.3%	-1.2%	36.5	-11.4%	25.7*	1.3%
O=C(Nc1ccccc1Cl)c1ccccc1	1.2%	0.4%	148.1*	19.2%	30.1*	3.9%[11.5 µM]
Cc1nonc1CC(=O)NC1CC(C)(C)Cc2c1cnn2-c1ccc(F)cc1 (configuration not stated)	.	-3.0%	32.7*	0.0%	13.5*	-6.3%
O=C(O)c1ccc(/C=N/n2cc(-c3ccccc3)[nH]c2=S)cc1	?	?	-1.4	4.1%	0.6	14.1µM*
Cc1cc(C(=O)NN)n[nH]1	-2.5%	-7.0%	60.9*	15.2%	20.1*	-4.0%
